Measured values from PubChem BioAssay (NCI).
The panel holds about 79,000 compounds, 15% with a hit somewhere; the sample as a whole holds those more often. Values without a mark were called inactive. The source made the active and inactive calls. Cut-off read from the data, not from the text of the source: active = growth inhibition above about 70%; inactive = the rest. Where a SMILES comes first, the peptide text is derived from it.

Columns and labels:
[1] = NCI Yeast Anticancer Drug Screen. Data for the rad50 strain (AID 155);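 note: 0% = growth of vehicle-only cultures of the same strain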; settings: S. cerevisiae rad50 strain growth inhibition; at 50.0 µM; hits give high values
Summary of the method: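 Genetically altered yeast (DNA repair pathway); compound treatment; growth inhibition vs vehicle ctrl.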

[2] = NCI Yeast Anticancer Drug Screen. Data for the mec2-1 strain (AID 157); settings: S. cerevisiae mec2-1 strain, at 50.0 µM, hits give high values
Summary of the method: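 Strain: mec2-1 (DNA repair/cell cycle alteration). Compound exposure, then growth measured; inhibition expressed relative to vehicle.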

[3] = NCI Yeast Anticancer Drug Screen. Data for the sgs1 mgt1 strain (AID 161);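 note: 0% = growth of cultures given vehicle only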; settings: S. cerevisiae sgs1 mgt1 strain, at 50.0 µM, hits give high values
Summary of the method: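 Mutant yeast exposed to compound; growth scored against vehicle-only wells.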

[4] = NCI Yeast Anticancer Drug Screen. Data for the cln2 rad14 strain (AID 165);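 note: 0% = growth equal to vehicle treated cultures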; settings: S. cerevisiae cln2 rad14 strain, at 50.0 µM, hits give high values
Summary of the method: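 Compounds are applied to the cln2 rad14 yeast strain, and growth is then compared with that of vehicle-treated cultures to give inhibition.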

[5] = NCI Yeast Anticancer Drug Screen. Data for the bub3 strain (AID 167); settings: S. cerevisiae bub3 mutant strain, at 50.0 µM, hits give high values
Summary of the method: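 Yeast carrying a defined mutation is treated with each compound, and growth is compared with that of vehicle-exposed cells to give inhibition.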

[6] = NCI Yeast Anticancer Drug Screen. Data for the mlh1 rad18 strain (AID 175); settings: S. cerevisiae mlh1 rad18 strain growth inhibition; at 50.0 µM; hits give high values
Summary of the method: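 Read-out is yeast growth inhibition, calculated against vehicle-only controls. The compound was applied to a strain engineered with DNA damage repair alterations.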

| SMILES | growth inhibition [1] [%] | growth inhibition [2] [%] | growth inhibition [3] | growth inhibition [4] [%] | growth inhibition [5] [%] | growth inhibition [6] |
| --- | --- | --- | --- | --- | --- | --- |
| Cc1cc(=O)n(Cc2ccco2)c(=S)[nH]1 | 25.1 | -25.4 | 14.6% | 0.75 | -0.9 | -9% |
| CCn1c(C)nc2ccccc21 | -12.7 | -6.55 | 2.5% | -0.5 | -16.1 | 1.5% |
| CCCCOC(=O)NC(=O)c1cc2cc(I)cc(I)c2oc1=O | 3.45 | 5.8 | -7.75% | -50.2 | -10.6 | 17.6% |
| Cc1cccc(-c2cccc(C)c2C)c1C | -6.5 | 4.75 | -1.35% | 11.7 | 4.2 | 16.1% |
| COC1/C=C\OC2(C)Oc3c(C)c(O)c4c(O)c(c5[nH]cnc5c4c3C2=O)NC(=O)/C(C)=C\C=C\C(C)C(O)C(C)C(O)C(C)C(OC(C)=O)C1C (stereo unspecified) | 12.1 | 3.8 | 24% | 28.2 | 17.1 | 21.4% |
| Cc1cccc(-n2c(CC#N)n[nH]c2=S)c1 | 21 | -21.8 | -0.4% | 3.15 | 5.2 | 5.45% |
| C=CCCCCCCCCCCCCCCC | -36 | -26.9 | -26.2% | 5.3 | -31.9 | -35% |
| Clc1ccc2sc3c(c2c1)CCNC3 | 2.8 | 0.1 | -6.75% | -31.4 | -26 | 13.6% |
| O=C(NO)C(=O)Nc1ccc(Cl)cc1[N+](=O)[O-] | 47 | 28.4 | 36.5% | 42 | 49.1 | 44.7% |
| O=[N+]([O-])c1ccc(COP(=O)(O)OCc2ccc([N+](=O)[O-])cc2)cc1 | -1.5 | 10.9 | 13.1% | -9.55 | 11.2 | 15.4% |
| CC(=O)OCC(=O)O[C@@H]1[C@H]2[C@@H](OC(=O)c3ccccc3)[C@@H](C)C[C@]2(O)[C@H](OC(C)=O)[C@@]2(C)C(OC(C)=O)[C@]1(OC(C)=O)C[C@H]1C(=O)C(C)(C)C[C@@H]12 (stereo partly specified) | -39.6 | -33 | -36.5% | -28.9 | -41.5 | -61% |
| CC(=O)NC1C(O)C(O)C(CO)OC1n1nc(SCc2ccccc2)c(=O)[nH]c1=O (stereo unspecified) | 3.9 | 11.9 | -12.9% | -5.65 | -24.4 | -36.5% |
| C=CCn1c(=S)sc2c(=O)[nH]cnc21 | 14.6 | 1.7 | 25.8% | 22.3 | 8.15 | 11.4% |
| COc1cccc(Oc2cccc[n+]2CC(C)=O)c1 | -57.5 | -10.3 | 3.75% | 8.4 | 0.3 | 1.15% |
| CC1=C(CCC(C)CO)O[C@H]2C[C@H]3[C@@H]4CC[C@H]5C[C@@H](O)CC[C@]5(C)[C@H]4CC(=O)[C@]3(C)[C@@H]12 (stereo partly specified) | 64.3 | 28.6 | 84% (active) | 38.4 | 67.3 | 70.8% (active) |
| CC(C)NC(=O)C(C(C)C)C(C)(C)C (stereo unspecified) | -2.95 | 5.25 | 1.35% | 12.1 | 9.2 | -2.15% |
| O=[N+]([O-])c1ccc(CCO)cc1 | -4.15 | -26.1 | -6.85% | -15.4 | -10.5 | -4.6% |
| O=C(CNOCc1ccccc1)OCc1ccccc1 | 25.5 | 16.1 | 2.65% | -6.8 | 3.45 | 19.4% |
| Oc1ccc2c(c1)-c1ccccc1C2 | 38.8 | 2.9 | -4.5% | 17.2 | 37.3 | 29.9% |
| CCC1C(OC)=CC(CC)(CO)C=C1OC (stereo unspecified) | 4.35 | -3.45 | 6.15% | 14.2 | 6.8 | -6.3% |
| CCOC(=O)C(Cc1ccccc1)NC(=O)c1[nH]cnc1/N=N/N(C)C (stereo unspecified) | 44 | -44 | -29.4% | -2.05 | 2.8 | -22.3% |

| SMILES | growth inhibition [1] [%] | growth inhibition [2] [%] | growth inhibition [3] | growth inhibition [4] [%] | growth inhibition [5] [%] | growth inhibition [6] |
| --- | --- | --- | --- | --- | --- | --- |
| COc1ccc(OC)c(/C=C/c2ccc(NC(=O)C(Cl)(Cl)Cl)cc2)c1 | -11.1 | -3.8 | -12.2% | -36.3 | -2.55 | 10.2% |
| CC(C)=NNC(=S)NC12CC3CC(CC(C3)C1)C2 | 29.4 | 39.3 | 25.1% | -8.7 | 48.7 | 35% |
| CN(C)N=Nc1ccccc1 | 38.2 | -14.2 | 0% | 15.4 | -1.65 | 29.2% |
| CCCC(P(c1ccccc1)c1ccccc1)P(=O)(c1ccccc1)c1ccccc1 (stereo unspecified) | 62.7 | 39.2 | 39.1% | 24.9 | 59.4 | 29.1% |
| CC(=O)Nc1c(C)cc(C)cc1[N+](=O)[O-] | 8.05 | 7.15 | -12.9% | 2.65 | 6.4 | 22.1% |
| Cc1ccccc1NN | 29.1 | 7.05 | -2.3% | -2.6 | 4 | 7.6% |
| c1ccc(-c2nc3ccccc3nc2-c2ccc(-c3ccc(-c4nc5ccccc5nc4-c4ccccc4)cc3)cc2)cc1 | 16.1 | 5.8 | -13.8% | 21.3 | -0.4 | 4.1% |
| CC(C)(C)OC(=O)N/N=C(/N)Cc1ccc(Cl)cc1 | -4.05 | 19.4 | -6.2% | -13.9 | -14.2 | 6.4% |
| CN(C)CCCc1c2ccccc2nc2ccc(Cl)cc12 | 12.5 | 4.5 | -10% | -2.65 | 2.65 | 26.5% |
| N#CCSCC(N)C(=O)O (stereo unspecified) | -11.1 | -15.2 | -1.1% | -6.75 | -19.6 | -4.8% |
| Cc1ccc(NC(=S)N2CCCCC2C)cc1C (stereo unspecified) | 17.9 | 11.7 | 12.7% | 3.1 | 16.6 | -6.15% |
| CCOC(=O)Cc1nc2ccccc2[nH]c1=O | 25 | -11.7 | 1.25% | 0.35 | -6.35 | -17.2% |
| O=C(CS(=O)(=O)Cc1ccccc1)N1CCOCC1 | -9.4 | -13.3 | -6.55% | -3.8 | -3 | -27.5% |
| O=C(C[N+]12CN3CN(CN(C3)C1)C2)c1ccc(-c2ccccc2)cc1 | 65.7 | 34.2 | 53.2% | 21.1 | 39.2 | 45.6% |
| CCCCC(CC)OC(=O)Cc1ccccc1 (stereo unspecified) | 10.9 | -4.25 | 13.1% | -6.5 | -4.45 | 16.5% |
| COc1ccc(C2=NOC3COC4C=CC=CC4OCC23)cc1 (stereo unspecified) | -11.4 | -22.1 | -13.6% | -17.9 | -19.4 | -18.6% |
| CC(=O)NC(CCC(=O)C=[N+]=N)C(=O)O (stereo unspecified) | 18.4 | -14.7 | 33.5% | 14.1 | 23.8 | 12.6% |
| CCCCCCC1=CCCC1=O | -3.5 | -25.4 | -3.35% | -3.6 | 2.55 | 11.5% |
| CC(=O)NC(CO)C(=O)NC(Cc1ccc(O)cc1)C(=O)NCC(N)=O (stereo not drawn) (Ac-Ser-Tyr-Gly-NH2; configuration not given here) | -26.7 | -23.5 | -9.4% | 18.8 | 10.9 | -6.8% |
| C=CCc1ccc(OC(=O)Nc2ccc(S(=O)(=O)N(C)C)cc2)c(OC)c1 | 26.6 | 2 | 22.8% | 14.6 | 6.75 | 19.2% |
